56 compounds from ChEMBL document CHEMBL4513216, “Probing the Open Global Health Chemical Diversity Library for Multistage-Active Starting Points for Next-Generation Antimalarials” (ACS Infect Dis, 2020) can be followed below.

About 8,600 (12%) of roughly 69,000 compounds showed an effect of 50% or more. This is one part of a sample in which strong results are shown more often than they occur.

This test deals with Plasmodium berghei. Kind of test: Screen against P. berghei liver stage (PbLuc), transformed with Luciferase, at 10uM. Type of test: functional, HepG2. The following applies: tested at 10 uM.
For `CC(C)CN1CCC2(CCN(Cc3nccs3)CC2)C1=O`, the INHIBITION is recorded as 29%.

Turning to `CC(C)(N)C(=O)N1CCC(c2nccnc2Oc2ccccc2F)CC1`, the INHIBITION is recorded as 63.4%.

Consider `Cc1cccc(CN2CC3(CCN(C(=O)N(C)C)CC3)OCC2=O)n1`, for which the INHIBITION is reported as 30.3%.

For `NC(=O)c1cnc2n1CCN(C(=O)c1ccc(-c3cc[nH]n3)cc1)C2`, the INHIBITION is reported as 11.7%.

In the case of `O=C(c1ccnnc1)N1C[C@H]2CN(Cc3cccc(F)c3)C(=O)[C@H]2C1`, the INHIBITION worked out at 34.6%.

As for `Cc1nnc2ccc(OCCNS(C)(=O)=O)nn12`, the INHIBITION was found to be 5.91%.

For the compound `CC(C)(C)N1CC(C(=O)NCc2cn3cccnc3n2)CC1=O` (stereo unspecified), the INHIBITION is on record as 53.9%.

`CC(C)c1nccn1C1CCCN(C(=O)CCc2cnn(C)c2)C1` (stereo unspecified): the INHIBITION is given as 33.3%.

For `CSc1ncc(C(=O)N2CCN(c3ccccc3C)CC2C)cn1` (stereo unspecified), the INHIBITION is given as 44.8%.

Consider `COc1ccc(Oc2cccc(C#N)n2)cc1CN1CCCC1`, for which the INHIBITION was 25.4%.

As to `Cc1ccc(N2CCc3ncnc(N(C)C)c3CC2)nn1`, the INHIBITION is given as 8.6%.

Consider `Cc1nc(N2CCN(C)CC2)ncc1C(=O)N1CC[C@](C)(O)[C@H](C)C1`, for which the INHIBITION is recorded as -10.2%.

Regarding `O=C(NCC1CCCO1)c1nc2c(s1)CCCN2Cc1ccccc1` (stereo unspecified), the INHIBITION worked out at -57.7%.

As for `c1ccc(C2CN(C3CC3)CC3(CCN(Cc4ncc[nH]4)CC3)C2)cc1` (stereo unspecified), the INHIBITION is 53.3%.

In the case of `Cc1cn2c(=O)c(-c3ccnc(N[C@@H]4CCOC4)n3)cnc2s1`, the INHIBITION is 17.4%.

For the compound `NC(=O)C1CCN(CC(=O)N(Cc2ccccc2)Cc2nccs2)CC1`, the INHIBITION was 2.15%.

Turning to `O=c1cc(N2CCCCC2)cnn1C[C@H](O)CO`, the INHIBITION stood at 2.7%.

As to `COc1cc(CNC(=O)COC2CCCC2)ccc1O`, the INHIBITION is reported as 9.06%.

For `O=C(NC1CC1)c1nc(Cn2c(C(F)F)nc3ccccc32)no1`, the INHIBITION is listed as 54.8%.

As for `CN(CC(=O)NCCc1ccccn1)C(=O)c1cccs1`, the INHIBITION is reported as 11%.

For the compound `O=C(c1cccnc1O)N1CCOC(Cc2cccc(C(F)(F)F)c2)C1` (stereo unspecified), the INHIBITION turned out to be 31.7%.

In the case of `CCn1nc(C)c(CN2CCCC(c3ccc(C(=O)O)cc3)C2)c1C` (stereo unspecified), the INHIBITION was found to be 62.4%.

`CC(C)N1CCOC(CC(=O)N2CCCN(Cc3ccncc3)CC2)C1` (stereo unspecified): the INHIBITION came to 58.5%.

For the compound `CC(CNC(=O)c1cnc[nH]1)Oc1ccccc1Br` (stereo unspecified), the INHIBITION is reported as 57.2%.

In the case of `Cc1nn(C)c(N2CCOCC2)c1CNC(c1ccccc1)C1CC1` (stereo unspecified), the INHIBITION was found to be 14.6%.

With `COc1ccc(Cl)cc1CS(=O)(=O)Cc1nc(C)no1`, the INHIBITION is recorded as 60.4%.

`NS(=O)(=O)N1CCc2ccc(NC(=O)Cc3ccc(F)cc3)cc21`: the INHIBITION is reported as 22.9%.

As to `O=C(c1c[nH]cn1)N1CCC(F)(F)C2(CCN(c3cccc(F)c3)C2)C1` (stereo unspecified), the INHIBITION is recorded as 21.7%.

In the case of `CCN(CC)[C@@H]1CN(Cc2nccn2C)[C@@H]2CCCO[C@H]12`, the INHIBITION is reported as 20.1%.

Regarding `O=C(CCc1ccccc1Br)NS(=O)(=O)c1ccc2c(c1)OCCO2`, the INHIBITION came out at 25.6%.

Consider `CC(C)n1c(=O)[nH]c2cn(-c3ccc(Br)cc3)c(=O)n21`, for which the INHIBITION is reported as -17.3%.

With `COCC(=O)N1CCC2(CCC2N(C)Cc2ccco2)CC1` (stereo unspecified), the INHIBITION is listed as -28.2%.

In the case of `O=C(CCc1ccccc1)NCC1CCN(Cc2cccs2)CC1`, the INHIBITION is given as 51.9%.

Turning to `COc1ccc(Cl)cc1CC(=O)N1CCN(CCO)CC1`, the INHIBITION was determined as 38.1%.

For `CN(C)C(=O)N1C[C@H]2CN(Cc3cccc(F)c3)C(=O)[C@H]2C1`, the INHIBITION is on record as 33%.

In the case of `Cc1noc(C)c1S(=O)(=O)N1CCC(n2cccn2)CC1`, the INHIBITION is recorded as -25.4%.

On to `O[C@@H]1CC(CNCc2cccc(Cl)c2)(COc2cnccn2)C[C@@H]1O` (stereo partly specified), for which the INHIBITION is -4.26%.

For the compound `Cc1ccccc1-n1cc(CNc2ncnc3c2CCNCC3)cn1`, the INHIBITION turned out to be -20.7%.

For the compound `COc1cccc(CN(C)C(=O)c2csc(-c3nnc[nH]3)n2)c1`, the INHIBITION was found to be 40.9%.

Consider `c1ccc(CCN2C[C@@H]3OCCN(c4ncccn4)[C@@H]3C2)cc1`, for which the INHIBITION was 76.5%.

For the compound `Fc1ccc(C2CN(c3ncnc4[nH]ncc34)CCO2)cc1` (stereo unspecified), the INHIBITION is given as 40.8%.

Regarding `CC(C)n1ccnc1CN1CCCN(C(=O)c2cnn(C)c2)CC1`, the INHIBITION was 10.9165%.

Turning to `CCN(CC)Cc1cn2c(n1)CN(C(=O)c1cnccn1)CC2`, the INHIBITION was 37%.

Take `c1cnnc(N2CCCC(NCc3ccc(-n4ccnc4)cc3)C2)c1` (stereo unspecified): the INHIBITION was 15.2%.

For `COc1c(C2CCCN2CC(=O)NCc2ccccn2)c(C)nn1C` (stereo unspecified), the INHIBITION is reported as 19.6%.

As for `O=C(O)[C@]12CCCN(Cc3ccoc3)C[C@H]1CN(c1ncccn1)C2`, the INHIBITION worked out at 7.24%.

Take `COc1ccc(NC2(C(=O)N3CCCn4cncc4C3)CCCC2)cc1`: the INHIBITION is given as 18.5%.

Regarding `Fc1cccc(CN2C[C@@H]3COC[C@]3(COCc3ccncc3)C2)c1`, the INHIBITION is 49.7%.

`Cc1ncc2c(n1)CN(Cc1nc3c(F)cccc3[nH]1)CC2`: the INHIBITION turned out to be 0.902%.

On to `Cc1ccccc1C1CCN(CCNC(=O)CS(C)(=O)=O)C1` (stereo unspecified), for which the INHIBITION is on record as 36.9%.

For `O=C(c1cscn1)N1CCc2ncnc(-c3cccnc3)c2CC1`, the INHIBITION turned out to be 23.6%.

With `Cc1nc(CN(Cc2ccc3c(c2)OCCO3)C2CCCC2)no1`, the INHIBITION was -31.8%.

On to `Cc1cccc2c(=O)c(C(=O)N3CCCC4(CN(C)C(=O)O4)C3)c[nH]c12` (stereo unspecified), for which the INHIBITION was 60.1%.

`Cc1ncc2c(n1)CN(C(C(N)=O)c1ccccc1)CC2` (stereo unspecified): the INHIBITION worked out at -40.4%.

Take `c1cnc(N2CCC(c3nccn3CC3CC3)CC2)nc1`: the INHIBITION is 36.5%.

On to `c1cnc(N2CCCC(c3cc4cccnc4[nH]3)C2)nc1` (stereo unspecified), for which the INHIBITION is given as 72.5%.
